# In PubChem BioAssay (EPA / NIEHS):
# Records with an inconclusive call do not appear. The source made the active and inactive calls. Rule for the calls, unless noted: active = hit-call score of the fitted dose curve at least 0.9, where 1 is the maximum; inconclusive = response in the unintended direction; inactive = score below 0.9.
# Legend:
# [1] = target: human Caspase 2 (CASP2), CASP2 (gene 835) (UniProt P42575); experiment: NVS_ENZ_hCASP2: NovaScreen (NVS) Enzymatic Assay for human Caspase 2 (CASP2) (AID 2283135)
# In short: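 Single-point duplicate testing at 25 uM preceded concentration series topping at 50 uM. Activity of the recombinant E. coli-derived protease was followed by fluorescent substrate cleavage 1 h post-dosing, relative to DMSO.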
# [2] = target: human Ephrin type-B Receptor 2 (EphB2), EPHB2 (gene 2048) (UniProt P29323); experiment: NVS_ENZ_hEphB2: NovaScreen (NVS) Enzymatic Assay for human Ephrin type-B Receptor 2 (EphB2) (AID 2283156)
# In short: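 Compounds were first tested in duplicate at 25 uM, with hits rerun singly in concentration series up to 50 uM. Enzyme activity on fluorescent substrate was read at 1 h by mobility-shift separation, scored as signal loss relative to DMSO.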
# PPP2CA (gene 5515) = PPP2CA (gene 5515) (UniProt P67775); experiment: NVS_ENZ_hPPP2CA: NovaScreen (NVS) Enzymatic Assay for human Protein Phosphatase 2 Aatalytic subunit Alpha (PPP2CA) (AID 2283199)
# In short: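 Cell-free phosphatase activity: fluorescent substrate turnover by recombinant human enzyme, resolved by mobility shift at 1.33 h. Compounds passing the 25 uM duplicate primary screen were rerun in singleton series with a 50 uM top concentration.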
# [3] = target: human Protein Tyrosine Phosphatase Receptor Type C (PTPRC), PTPRC (gene 5788) (UniProt P08575); experiment: NVS_ENZ_hPTPRC: NovaScreen (NVS) Enzymatic Assay for human Protein Tyrosine Phosphatase Receptor Type C (PTPRC) (AID 2283212)
# In short: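 Absorbance-based phosphatase activity of human PTPRC protein extracted from yeast was measured 1 h post-dosing. Compounds first tested at 25 uM in duplicate, then those passing threshold in singleton concentration series to 50 uM.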
# [4] = target: Voltage-dependent N-type calcium channel subunit alpha-1B (Rattus norvegicus) (UniProt Q02294); experiment: NVS_IC_rCaChN: NovaScreen (NVS) Ion Channel Assay for rat Calcium Channel, Type N (CaChN) (AID 2283317)
# [5] = target: rat Monoamine Oxidase, MAO-B, Central (MAOBC), Maob (gene 25750) (UniProt P19643); experiment: NVS_ENZ_rMAOBC: NovaScreen (NVS) Enzymatic Assay for rat Monoamine Oxidase, MAO-B, Central (MAOBC) (AID 2283238)
# In short: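 Actives from a duplicate 25 uM screen went on to singleton concentration-response with a 50 uM maximum. Enzyme source was rat brain tissue MAO-B, assayed cell-free. Radiolabelled product was counted by scintillation 1.17 h post-dose, with signal loss relative to DMSO.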
# [6] = target: rat Oxytocin Receptor (OXT), Oxtr (gene 25342) (UniProt P70536); experiment: NVS_GPCR_rOXT: NovaScreen (NVS) G Protein-Coupled Receptor Assay for rat Oxytocin Receptor (OXT) (AID 2283330)
# In short: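 Binding to rat uterine membrane receptor was followed by scintillation counting of filter-trapped radioligand after 1 h. A 25 uM duplicate single-point screen preceded concentration series with a top of 50 uM. Signal loss was analysed relative to DMSO.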
# [7] = ATG_M_32_XSP2: Attagene TRANS-FACTORIAL Multi-Species (XSP2) HepG2 Assay for M19 Transcription Factor (Internal Marker) (AID 2283826)
# In short: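 HepG2 cells transiently transfected with GAL4-UAS reporter units; XSP2 panel included 3 nM 6-alpha-fluorotestosterone and 1.5 nM norgestrel for androgen receptor stimulation. Reporter mRNA read 24 h post-dosing by RT-PCR/capillary electrophoresis; fitted upward versus DMSO.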
# [8] = CCTE_Harrill_HTTr_Apoptosis_PRF_DMEM_12hr: (Pilot) CCTE's 12-hour Apoptosis Assessment for the High-Throughput Transcriptomics (HTTr) Platform, in MCF-7 cells cultured in phenol red-free DMEM + 10% charcoal-stripped fetal bovine serum, Harrill Lab (AID 2283985; active = hit-call score of the fitted dose curve at least 0.9, where 1 is the maximum; inactive = score below 0.9)
# In short: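 Caspase-3/7 activity by CellEvent Green high content imaging after 12 h compound exposure (eight concentrations) in MCF-7 grown in phenol red-free DMEM plus 10% charcoal-stripped serum; DMSO as baseline.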
# [9] = target: human Aurora Kinase A - serine/threonine-protein Kinase 6 (AurA), AURKA (gene 6790) (UniProt O14965); experiment: NVS_ENZ_hAurA: NovaScreen (NVS) Enzymatic Assay for human Aurora Kinase A - serine/threonine-protein Kinase 6 (AurA) (AID 2283142)
# In short: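 Recombinant human AurA activity read by fluorescence after mobility-shift separation of product from substrate; 1 hour incubation. Chemicals first run in duplicate at 25 uM, then concentration series to 50 uM if over threshold; fitted relative to DMSO.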
# [10] = target: human Fibroblast Growth Factor Receptor 1 (FGFR1), FGFR1 (gene 2260) (UniProt P11362); experiment: NVS_ENZ_hFGFR1: NovaScreen (NVS) Enzymatic Assay for human Fibroblast Growth Factor Receptor 1 (FGFR1) (AID 2283159)
# In short: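 Cell-free recombinant kinase with fluorescent substrate, product separated by electrophoretic mobility shift; read 1 hour after dosing, loss of signal relative to DMSO. Initial screen in duplicate at 25 uM, actives followed in concentration series.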
# [11] = target: human Phosphatase and Tensin Homolog (PTEN), PTEN (gene 5728) (UniProt P60484); experiment: NVS_ENZ_hPTEN: NovaScreen (NVS) Enzymatic Assay for human Phosphatase and Tensin Homolog (PTEN) (AID 2283203)
# In short: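 Loss of fluorescent product signal after mobility-shift separation reports PTEN activity, recombinant human enzyme, 1 h after compound addition. Single 25 uM duplicate screen, then concentration-response on actives; DMSO baseline.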
# [12] = target: human Protein Tyrosine Phosphatase Non-receptor Type 2 (PTPN2), PTPN2 (gene 5771) (UniProt P17706); experiment: NVS_ENZ_hPTPN2: NovaScreen (NVS) Enzymatic Assay for human Protein Tyrosine Phosphatase Non-receptor Type 2 (PTPN2) (AID 2283207)
# In short: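 Activity measured as fluorescence after mobility-shift separation of substrate and product, 1 h after compound. Duplicate single-point 25 uM primary testing, concentration series for actives; inhibition scored as signal loss relative to DMSO baseline.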
# [13] = target: human Tyrosine Protein Kinase Receptor Tie-2 (Tie2), TEK (gene 7010) (UniProt Q02763); experiment: NVS_ENZ_hTie2: NovaScreen (NVS) Enzymatic Assay for human Tyrosine Protein Kinase Receptor Tie-2 (Tie2) (AID 2283225)
# In short: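 Substrate and product were separated by mobility shift and detected by fluorescence after a 1-hour reaction with recombinant Tie2. Chemicals passing a 25 uM single-point screen were titrated to a maximum of 50 uM. Results were normalized to DMSO baseline.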
# [14] = target: bovine Gamma-Aminobutyric Acid Type A Receptor BDZ, alpha 1 site (GABARa1), GABRA1 (gene 780973) (UniProt P08219); experiment: NVS_LGIC_bGABARa1: NovaScreen (NVS) Ligand-Gated Ion Channel Assay for bovine Gamma-Aminobutyric Acid Type A Receptor BDZ, alpha 1 site (GABARa1) (AID 2283321)
# In short: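 Bovine cortex membrane preparation, benzodiazepine site on GABA-A alpha1; specific radioligand displacement read after 0.75 h by filtration and scintillation. Screen at 25 uM, then singleton titrations up to 50 uM; DMSO baseline.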
# [15] = target: human Epidermal Growth Factor Receptor (EGFR), EGFR (gene 1956) (UniProt P00533); experiment: NVS_ENZ_hEGFR: NovaScreen (NVS) Enzymatic Assay for human Epidermal Growth Factor Receptor (EGFR) (AID 2283151)
# In short: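 Cell-free kinase assay, fluorescence plus electrophoretic mobility shift separating substrate and product, read 1 hour after dosing; loss of signal vs DMSO. Duplicate screen at 25 uM, then concentration-response to 50 uM.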
# [16] = target: Protein deacetylase HDAC6 (Homo sapiens) (UniProt Q9UBN7); experiment: NVS_ENZ_hHDAC6: NovaScreen (NVS) Enzymatic Assay for human Histone Deacetylase 6 (HDAC6) (AID 2283164)
# In short: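 Concentration-response runs up to 50 uM followed a duplicate 25 uM single-point screen. Deacetylase activity of recombinant human HDAC6 read by fluorescence after 1 h, with mobility-shift separation of substrate and product; DMSO as baseline.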
# [17] = target: human p21 Activated Kinase 4 (PAK4), PAK4 (gene 10298) (UniProt O96013); experiment: NVS_ENZ_hPAK4: NovaScreen (NVS) Enzymatic Assay for human p21 Activated Kinase 4 (PAK4) (AID 2283189)
# In short: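 Extracted PAK4 enzyme activity read by fluorescence with mobility-shift separation 1 h after chemical addition. Duplicate single-concentration screen at 25 uM, DMSO as negative control.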
# [18] = target: human Raf-1 Proto-Oncogene, serine/threonine Kinase (RAF1), RAF1 (gene 5894) (UniProt P04049); experiment: NVS_ENZ_hRAF1: NovaScreen (NVS) Enzymatic Assay for human Raf-1 Proto-Oncogene, serine/threonine Kinase (RAF1) (AID 2283216)
# In short: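 Single-point screening at 25 uM (duplicate), followed by singleton concentration-response to 50 uM maximum for chemicals exceeding threshold. Enzyme activity from fluorescent substrate-product mobility-shift separation after 1 h, relative to DMSO.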
# Chain of human Tyrosine Protein Kinase Receptor Tie-2 (Tie2), TEK (gene 7010) (Q02763 whole entry, looked up): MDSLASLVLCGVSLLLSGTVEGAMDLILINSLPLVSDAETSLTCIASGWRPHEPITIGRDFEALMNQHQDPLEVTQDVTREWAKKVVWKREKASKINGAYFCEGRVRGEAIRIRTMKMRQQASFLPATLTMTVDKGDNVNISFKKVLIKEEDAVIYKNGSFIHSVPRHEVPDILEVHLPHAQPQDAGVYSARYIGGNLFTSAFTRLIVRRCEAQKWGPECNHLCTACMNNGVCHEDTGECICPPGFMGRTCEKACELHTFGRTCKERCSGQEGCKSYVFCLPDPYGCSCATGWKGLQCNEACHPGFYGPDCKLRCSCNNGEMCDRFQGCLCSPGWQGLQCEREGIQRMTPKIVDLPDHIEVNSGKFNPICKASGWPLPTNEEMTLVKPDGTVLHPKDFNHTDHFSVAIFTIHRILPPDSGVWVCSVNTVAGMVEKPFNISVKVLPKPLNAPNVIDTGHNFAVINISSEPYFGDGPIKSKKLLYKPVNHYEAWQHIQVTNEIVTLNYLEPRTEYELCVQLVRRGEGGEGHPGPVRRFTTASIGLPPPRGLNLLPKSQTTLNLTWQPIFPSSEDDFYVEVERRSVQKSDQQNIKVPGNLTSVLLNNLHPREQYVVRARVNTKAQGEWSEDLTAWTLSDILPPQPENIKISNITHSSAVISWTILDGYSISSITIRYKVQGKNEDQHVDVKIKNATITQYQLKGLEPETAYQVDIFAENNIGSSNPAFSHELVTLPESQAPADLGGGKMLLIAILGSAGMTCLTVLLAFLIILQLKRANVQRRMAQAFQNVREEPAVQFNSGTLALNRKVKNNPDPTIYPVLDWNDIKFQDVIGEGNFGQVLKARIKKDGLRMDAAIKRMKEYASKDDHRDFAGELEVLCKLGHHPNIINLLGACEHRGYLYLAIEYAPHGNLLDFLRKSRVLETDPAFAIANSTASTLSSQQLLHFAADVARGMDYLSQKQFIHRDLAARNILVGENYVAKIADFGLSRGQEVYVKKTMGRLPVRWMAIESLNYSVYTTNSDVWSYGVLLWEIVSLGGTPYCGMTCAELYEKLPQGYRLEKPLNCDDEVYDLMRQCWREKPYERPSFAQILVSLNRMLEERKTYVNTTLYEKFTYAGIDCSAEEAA
# Chain of human Aurora Kinase A - serine/threonine-protein Kinase 6 (AurA), AURKA (gene 6790) (O14965 whole entry, looked up): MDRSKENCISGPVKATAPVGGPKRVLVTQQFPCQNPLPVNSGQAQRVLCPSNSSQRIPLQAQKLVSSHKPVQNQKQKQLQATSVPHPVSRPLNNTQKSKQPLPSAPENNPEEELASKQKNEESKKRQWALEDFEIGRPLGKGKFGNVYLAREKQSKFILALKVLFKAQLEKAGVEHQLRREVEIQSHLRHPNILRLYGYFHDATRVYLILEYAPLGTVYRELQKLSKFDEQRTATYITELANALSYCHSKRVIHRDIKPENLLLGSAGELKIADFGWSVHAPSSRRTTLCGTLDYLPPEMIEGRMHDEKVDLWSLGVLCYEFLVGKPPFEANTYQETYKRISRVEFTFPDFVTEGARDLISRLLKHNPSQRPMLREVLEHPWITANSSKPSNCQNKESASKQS
# Chain of human Protein Tyrosine Phosphatase Non-receptor Type 2 (PTPN2), PTPN2 (gene 5771) (P17706 whole entry, looked up): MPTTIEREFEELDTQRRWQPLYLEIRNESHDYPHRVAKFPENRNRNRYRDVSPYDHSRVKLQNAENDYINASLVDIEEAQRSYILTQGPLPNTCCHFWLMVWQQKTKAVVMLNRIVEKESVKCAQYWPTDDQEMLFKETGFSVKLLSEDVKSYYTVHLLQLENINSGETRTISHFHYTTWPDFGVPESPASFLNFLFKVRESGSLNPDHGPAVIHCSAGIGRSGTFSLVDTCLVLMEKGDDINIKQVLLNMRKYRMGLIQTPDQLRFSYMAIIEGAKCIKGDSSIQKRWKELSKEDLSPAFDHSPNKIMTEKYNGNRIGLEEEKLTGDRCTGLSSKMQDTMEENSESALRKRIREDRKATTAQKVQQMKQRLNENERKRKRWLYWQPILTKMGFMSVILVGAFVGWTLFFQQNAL
# Chain of human Ephrin type-B Receptor 2 (EphB2), EPHB2 (gene 2048) (P29323 whole entry, looked up): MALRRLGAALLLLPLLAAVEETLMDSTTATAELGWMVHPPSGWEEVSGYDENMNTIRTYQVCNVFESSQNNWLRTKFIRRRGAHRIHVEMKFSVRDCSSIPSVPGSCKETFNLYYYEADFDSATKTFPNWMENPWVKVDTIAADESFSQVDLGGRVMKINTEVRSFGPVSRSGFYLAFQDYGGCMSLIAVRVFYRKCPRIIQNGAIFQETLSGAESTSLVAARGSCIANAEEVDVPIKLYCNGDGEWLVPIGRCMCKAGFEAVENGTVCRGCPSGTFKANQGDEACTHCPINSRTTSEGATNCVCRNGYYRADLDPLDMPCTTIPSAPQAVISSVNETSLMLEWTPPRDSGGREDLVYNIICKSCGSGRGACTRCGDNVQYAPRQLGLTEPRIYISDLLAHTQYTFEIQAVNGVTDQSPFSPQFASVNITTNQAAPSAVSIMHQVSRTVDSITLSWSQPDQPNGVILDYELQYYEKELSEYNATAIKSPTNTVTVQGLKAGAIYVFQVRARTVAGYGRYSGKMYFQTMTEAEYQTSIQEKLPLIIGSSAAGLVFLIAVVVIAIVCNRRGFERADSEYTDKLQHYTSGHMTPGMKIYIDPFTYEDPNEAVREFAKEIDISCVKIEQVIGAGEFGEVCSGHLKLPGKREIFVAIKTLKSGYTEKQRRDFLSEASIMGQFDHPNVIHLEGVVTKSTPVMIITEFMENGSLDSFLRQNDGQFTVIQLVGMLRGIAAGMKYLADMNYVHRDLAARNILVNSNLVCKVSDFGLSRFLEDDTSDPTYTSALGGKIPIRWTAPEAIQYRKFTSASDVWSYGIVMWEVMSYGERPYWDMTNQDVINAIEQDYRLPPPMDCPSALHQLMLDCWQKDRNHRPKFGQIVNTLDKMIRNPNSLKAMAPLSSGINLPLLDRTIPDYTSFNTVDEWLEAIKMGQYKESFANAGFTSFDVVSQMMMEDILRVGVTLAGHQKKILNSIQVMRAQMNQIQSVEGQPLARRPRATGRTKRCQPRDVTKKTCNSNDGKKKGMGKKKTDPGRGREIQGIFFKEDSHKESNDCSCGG
# Chain of human Phosphatase and Tensin Homolog (PTEN), PTEN (gene 5728) (P60484 whole entry, looked up): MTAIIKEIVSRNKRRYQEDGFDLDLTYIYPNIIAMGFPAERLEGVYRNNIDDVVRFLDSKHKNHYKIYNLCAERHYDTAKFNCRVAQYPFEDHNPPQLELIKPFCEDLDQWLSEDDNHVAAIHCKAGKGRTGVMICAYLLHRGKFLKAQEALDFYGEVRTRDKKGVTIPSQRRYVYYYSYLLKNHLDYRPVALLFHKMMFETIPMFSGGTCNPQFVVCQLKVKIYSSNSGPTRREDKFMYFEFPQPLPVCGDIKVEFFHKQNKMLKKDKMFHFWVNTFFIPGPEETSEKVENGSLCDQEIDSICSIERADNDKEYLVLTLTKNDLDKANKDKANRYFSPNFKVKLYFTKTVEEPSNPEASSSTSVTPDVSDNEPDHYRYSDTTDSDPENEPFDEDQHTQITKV
# Chain of human Protein Tyrosine Phosphatase Receptor Type C (PTPRC), PTPRC (gene 5788) (P08575 whole entry, looked up): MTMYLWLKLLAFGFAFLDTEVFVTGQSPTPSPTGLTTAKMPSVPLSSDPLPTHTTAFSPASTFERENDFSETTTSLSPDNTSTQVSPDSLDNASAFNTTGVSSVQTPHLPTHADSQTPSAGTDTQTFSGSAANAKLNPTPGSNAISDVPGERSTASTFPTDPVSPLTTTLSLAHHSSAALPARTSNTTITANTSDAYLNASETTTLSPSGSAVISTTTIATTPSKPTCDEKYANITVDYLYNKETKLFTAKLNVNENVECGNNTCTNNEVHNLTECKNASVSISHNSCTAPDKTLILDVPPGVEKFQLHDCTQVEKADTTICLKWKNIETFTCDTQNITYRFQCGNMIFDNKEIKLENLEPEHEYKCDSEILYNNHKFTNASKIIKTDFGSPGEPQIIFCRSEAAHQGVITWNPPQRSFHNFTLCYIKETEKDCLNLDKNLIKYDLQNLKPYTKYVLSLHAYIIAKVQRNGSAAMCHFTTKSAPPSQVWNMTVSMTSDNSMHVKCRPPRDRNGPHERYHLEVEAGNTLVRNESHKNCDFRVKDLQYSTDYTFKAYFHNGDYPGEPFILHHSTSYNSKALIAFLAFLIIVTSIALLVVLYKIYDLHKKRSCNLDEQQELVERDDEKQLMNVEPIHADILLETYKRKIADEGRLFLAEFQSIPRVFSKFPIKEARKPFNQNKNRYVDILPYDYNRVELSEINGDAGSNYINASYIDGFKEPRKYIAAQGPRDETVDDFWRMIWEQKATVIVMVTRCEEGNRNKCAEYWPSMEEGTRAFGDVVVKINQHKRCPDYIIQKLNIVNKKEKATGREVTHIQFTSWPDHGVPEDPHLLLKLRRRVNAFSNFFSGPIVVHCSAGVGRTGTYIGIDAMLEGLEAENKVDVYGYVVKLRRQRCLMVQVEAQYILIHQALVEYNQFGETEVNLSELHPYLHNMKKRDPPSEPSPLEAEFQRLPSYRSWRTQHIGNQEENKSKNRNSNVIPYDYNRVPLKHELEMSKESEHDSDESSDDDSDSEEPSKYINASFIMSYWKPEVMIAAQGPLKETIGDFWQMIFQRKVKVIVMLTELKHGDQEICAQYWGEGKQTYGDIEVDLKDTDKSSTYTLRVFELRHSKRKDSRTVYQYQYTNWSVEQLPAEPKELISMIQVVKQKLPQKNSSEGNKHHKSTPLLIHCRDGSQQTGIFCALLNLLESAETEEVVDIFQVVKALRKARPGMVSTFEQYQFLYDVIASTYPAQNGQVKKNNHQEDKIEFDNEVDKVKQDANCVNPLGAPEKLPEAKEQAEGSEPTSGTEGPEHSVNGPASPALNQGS
# Chain of PPP2CA (gene 5515) (P67775 whole entry, looked up): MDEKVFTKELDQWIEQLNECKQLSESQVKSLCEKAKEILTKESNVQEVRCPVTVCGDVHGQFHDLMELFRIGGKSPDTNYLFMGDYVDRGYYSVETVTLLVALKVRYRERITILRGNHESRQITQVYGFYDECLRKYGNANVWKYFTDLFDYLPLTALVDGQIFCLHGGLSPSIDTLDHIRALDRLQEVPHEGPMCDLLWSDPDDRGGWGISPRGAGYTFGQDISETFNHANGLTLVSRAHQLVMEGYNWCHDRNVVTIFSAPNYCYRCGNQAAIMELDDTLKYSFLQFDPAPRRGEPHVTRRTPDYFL
compound,measurement,setting,value
c1ccc2c(c1)Cc1ccccc1-2,outcome,[1],inactive
O=C1c2c(O)cccc2Cc2cccc(O)c21,AC50,[1],1.03 µM (active)
CN(C)C(=O)NC1(c2ccccc2)CCN(CCC[C@]2(c3ccc(Cl)c(Cl)c3)CCCN(C(=O)c3ccccc3)C2)CC1,outcome,[2],inactive
Cc1ccc(N)cc1O,outcome,[2],inactive
same,outcome,PPP2CA (gene 5515),inactive
CS(=O)(=O)c1ccc([C@@H](C[C@H]2CCC(=O)C2)C(=O)Nc2cnccn2)cc1Cl,AC50,[3],16.6 µM (active)
same,outcome,[4],inactive
COc1cccc(-c2ccc(/C=C\CN3CCCCCC3)cc2Cl)c1,AC50,[5],27.7 µM (active)
N=C(N)c1ccc(OCCCCCOc2ccc(C(=N)N)cc2)cc1,AC50,[5],0.0798 µM (active)
COc1ccc2cc(S(=O)(=O)N[C@H](CC(=O)N[C@H](Cc3ccc(CN4[C@H](C)CCC[C@@H]4C)cc3)C(=O)N(C)C(C)C)c3ccc4c(c3)OCO4)ccc2c1,outcome,[6],inactive
CC/C(=C(\c1ccccc1)c1ccc(OCCN(C)C)cc1)c1ccccc1,outcome,[7],inactive
O=C(O)Cc1cc(I)c(Oc2cc(I)c(O)c(I)c2)c(I)c1,outcome,[7],inactive
same,outcome,[8],inactive
C[C@]12CC[C@@H]3c4ccc(O)cc4C[C@@H](CCCCCCCCCS(=O)CCCC(F)(F)C(F)(F)F)[C@H]3[C@@H]1CC[C@@H]2O (some centres not stated),outcome,[8],inactive
CC=Cc1ccc(O)c(OC)c1,outcome,[9],inactive
CCOC(=O)C(C)(C)Oc1ccc(Cl)cc1,outcome,[9],inactive
same,outcome,[10],inactive
same,outcome,[11],inactive
same,AC50,[12],0.218 µM (active)
same,outcome,[3],inactive
same,outcome,[13],inactive
same,AC50,[14],25 µM (active)
same,outcome,[8],inactive
O=c1[nH]cnc2c1ncn2[C@H]1CC[C@@H](CO)O1,outcome,[9],inactive
same,outcome,[15],inactive
same,outcome,[10],inactive
same,outcome,[16],inactive
same,outcome,[17],inactive
same,outcome,[11],inactive
same,outcome,[12],inactive
same,outcome,[13],inactive
N[C@@H](Cc1cc(I)c(Oc2ccc(O)c(I)c2)c(I)c1)C(=O)O,AC50,[9],4.51 µM (active)
same,outcome,[17],inactive
same,outcome,[18],inactive
same,outcome,[13],inactive
same,outcome,[7],inactive
same,outcome,[8],inactive
